Most compounds without a hit are left out; they make up all but 3.6% or so of the library.
HSP90 refold inh: HSP90 inhibitors, primary screen, cell lysate, luminescence | Heat shock protein HSP 90 (rabbit reticulocyte lysate; luciferase refolding) | Rabbit reticulocyte lysate, luciferase refolding luminescence, 3 h | inhibition, % at 5.6 µM | 0.91% of 290,000 active | AID 1789, 2009;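 active = inhibition above the screen-wide mean plus 3 SD, computed separately per campaign, cut at about 16% in these data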;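 note: 0% = DMSO wells and 100% = 60 µM geldanamycin wells; inhibitors lower the luminescence because luciferase stays unfolded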
Mdm2-MdmX inh: inhibitors of human Mdm2-MdmX association, primary screen, cell-based, luminescence, split luciferase, SaOS-2, uHTS; Protein Mdm4 (Homo sapiens) + E3 ubiquitin-protein ligase Mdm2 (Homo sapiens), …; SaOS-2 split-luciferase Mdm2/MdmX complementation; inhibition, % at 8 µM; 3% of 330,000 active; AID 485346, 2010;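 active = inhibition of at least 50% at 8 µM in the primary screen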
Peg3 prom inh: Peg3 promoter-driven luciferase inhibitors, primary screen, cell-based, HeLa, luciferase luminescence; 1.7% of 360,000 active; inhibition, % at 20 µM; AID 588405, 2011; HeLa PEG-Prom luciferase reporter, overnight;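 active = inhibition of at least 50% at 20 µM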
CF NFkB block: inhibitors of PAF-induced NF-kB signaling, primary screen, cell-based, GFP fluorescence, uHTS | AID 588850, 2011 | inhibition, % at 5 µM | KKLEB NF-kB-GFP reporter, GFP fluorescence overnight | 0.86% of 360,000 active;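 active = at least 50% inhibition at 5 µM, scaled per plate between neutral and stimulator controls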;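 note: PAF is a Pseudomonas aeruginosa culture filtrate used as stimulus; plate controls were PAF-stimulated DMSO wells for no effect and unstimulated DMSO wells for full effect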
KKLEB cytotox: cytotoxicity in KKLEB CF airway cells, primary screen, cytotoxicity control for CF NF-kB inhibitor project, cell-based, uHTS, fluorescence assay plates; KKLEB CF airway cells viability, ATPlite luminescence, overnight; stronger effect = lower value; cells stimulated with P. aeruginosa culture filtrate; activity change (cytotoxicity), % at 5 µM; 0.36% of 360,000 active;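 active = corrected activity change at or below -50% at 5 µM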
LGR2 antag: inhibitors of bursicon-induced LGR2 CRE-luciferase signal, primary screen, cell-based, HEK293, CRE-luciferase reporter, bursicon stimulation; inhibition, % at 9.99 µM; 0.35% of 380,000 active; Drosophila bursicon receptor LGR2 (rickets); AID 720647, 2013; bursicon-stimulated, 4 h;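 active = drop in luminescence signal, shown as inhibition above about 50% in the replicate tests, limit read from the data, passing the limit was not always enough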;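 note: agonist challenge used bursicon conditioned medium at about half maximal strength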
Mdm2-MdmX conf: Mdm2-MdmX complex disruptors, retested hits, confirmation, luminescence, single concentration; AID 489028, 2010; 55% of 10,000 active; Mdm2-MdmX binding, luminescent assay; inhibition, % at 8 µM; shares compounds with Mdm2-MdmX inh; in the data active = inhibition above about 40%
Full FLuc ctr: full-length luciferase signal inhibition, confirmation, counter-screen for Mdm2/MdmX interaction inhibitor project, cell-based, single concentration, SaOS-2 | shares compounds with Mdm2-MdmX inh | SaOS-2 full-length luciferase counterscreen, luminescence | inhibition, % at 8 µM | 77% of 6,200 active | AID 504607, 2011;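 active = mean inhibition at 8 µM reaching about 37%, which flags the compound as non-specific, limit read from the data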;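 note: p53-null SaOS-2 cells with luciferase driven by a doxycycline-inducible promoter; compound on cells about two nights before reading with doxycycline added after day one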
An asterisk follows results filed as active; x = no result given.

SMILES	HSP90 refold inh	Mdm2-MdmX inh	Peg3 prom inh	CF NFkB block	KKLEB cytotox	LGR2 antag	Mdm2-MdmX conf	Full FLuc ctr
COc1ccc(C(C#N)c2nc3ccccc3nc2Cl)cc1 (stereo unspecified)	-0.6	51.8*	11.0	-2.6	-8.1	-15.6	19.1	x
CCC(=O)N1[C@@H]2CN(C(=O)CC(F)(F)F)c3ccccc3[C@@H]2[C@@H]1CO	x	x	x	x	x	7.4	x	x
O=C1/C(=C/c2cccnc2)SC(=S)N1Cc1ccco1	x	x	25.3	12.4	-3.1	-4.2	x	x
C=C1CCC2[C@](C)(CO)[C@H](O)CC[C@@]2(C)[C@@H]1C/C=C1\C(=O)OC[C@H]1O (stereo partly specified)	x	68.5*	-24.4	7.8	4.9	x	63.2*	27.2
CC(C)Cn1c(C(C)C)nc([N+](=O)[O-])c1Sc1ccc(Cl)cn1	-0.7	27.6	18.4	26.7	-12.3	x	x	x
COc1ccc(OC)c(N(/C(N)=N/c2nc(C)cc(C)n2)S(=O)(=O)c2ccc(NC(C)=O)cc2)c1	-3.5	62.8*	23.6	8.3	-15.4	19.6	25.0	90.1*
O=C1c2cccc3cccc(c23)C(=O)N1OS(=O)(=O)c1ccc(Cl)cc1	0.9	-6.1	13.1	2.8	4.0	-20.5	x	x
C/C1=C\CCC2C(/C=C(\C)CC1)OC(=O)C2CN1CCCCC1 (stereo unspecified)	0.0	59.8*	6.1	-7.8	5.7	20.0	34.8	x
Cc1ccc(S(=O)(=O)N[C@H]2CC[C@H](CCNC(=O)C3CCOCC3)O[C@@H]2CO)cc1	x	x	x	x	x	1.5	x	x
COc1ccc(NS(=O)(=O)c2cc(OC)ccc2NC(=O)c2cc(C)oc2C)cc1	1.7	51.5*	9.2	4.7	-12.3	x	60.6*	48.5*
Cc1cc(-c2nnc(SCC(=O)Nc3ccccc3C(F)(F)F)o2)c(C)n1-c1ccccc1	8.7	75.5*	-26.7	-15.1	11.3	x	76.9*	103.4*
C=CCn1cc(CN2CCC(C(=O)Nc3cccc(-c4cccc(Cl)c4)c3)CC2)c(C)n1	-1.1	80.9*	-109.3	15.3	-7.0	7.2	12.8	x
CCOC(=O)c1c(C)n(C)c2ccc(O)c(CN(C)C)c12	-2.5	30.8	5.8	-0.7	-7.1	x	x	x
C[C@H](CO)N1C[C@H](C)[C@@H](CN(C)Cc2ccc(C(F)(F)F)cc2)OCc2cn(nn2)CCCC1=O	x	x	x	x	x	13.0	x	x
COC(=O)[C@]1(C)N[C@H](c2ccc(-c3ccc(Cl)c(Cl)c3)c(OC)c2)[C@@H]2C(=O)N(C)C(=O)[C@@H]21	x	64.9*	12.7	7.3	-18.5	16.7	40.1*	49.5*
N=c1ccn2c(n1)O[C@H]1[C@H](O)[C@@H](CO)O[C@H]12	0.5	60.6*	33.5	11.7	-3.3	1.4	63.9*	45.7*
Cc1ccc(NC(=S)Nc2cccc3ccccc23)cc1	-0.6	-4.0	-156.7	-11.2	3.5	3.9	x	x
Cc1ccc2c(c1)cc(C(=O)NCc1ccccc1)n2C	-7.7	84.9*	9.2	3.4	-4.4	0.3	55.5*	52.1*
Cn1cnc(S(=O)(=O)N2[C@@H]3CNC[C@H]2C3c2ccc(-c3ccccc3)cc2)c1 (stereo partly specified)	x	x	x	x	x	-1.9	x	x
Nc1nonc1-c1nc2ccccc2n1CC(=O)NC1CCCC1	1.0	-4.4	13.9	3.3	-17.4	1.8	x	x
CCn1c2ccccc2c2cc(Nc3cc(C)nc4ncnn34)ccc21	-2.7	82.5*	-31.4	-64.7	-17.4	-0.4	71.9*	109.1*
CCn1c(=O)cc(SCC(=O)Nc2ccc(OC)c(OC)c2)c2ccccc21	-0.4	51.9*	-3.0	-26.8	-6.3	x	42.8*	58.0*
COc1cccc(-c2ccc3n(c2=O)C[C@@H]2[C@@H](CO)[C@H](C(=O)NC4CCCC4)N[C@H]32)c1	x	x	x	x	x	2.0	x	x
COc1ccccc1CN1[C@@H]2c3ccc(C4=CCCC4)c(=O)n3C[C@H]1[C@H](CO)[C@H]2C(=O)N(C)C	x	x	x	x	x	5.9	x	x
Cc1[nH]c2ccccc2c1/C=N/Nc1ccccn1	-2.3	x	x	x	x	-2.8	x	x
SMILES	HSP90 refold inh	Mdm2-MdmX inh	Peg3 prom inh	CF NFkB block	KKLEB cytotox	LGR2 antag	Mdm2-MdmX conf	Full FLuc ctr
O=c1cc(CSc2ccc(Cl)cc2)nc(-c2ccccn2)[nH]1	-2.5	89.0*	90.7*	3.5	10.1	-3.2	77.5*	30.5
C[C@H](CO)N1C[C@H](C)[C@H](CN(C)Cc2ccc(C(F)(F)F)cc2)Oc2c(NC(=O)NC3CCCCC3)cccc2C1=O	x	x	x	x	x	-2.3	x	x
Cc1cc(C(=O)Nc2cccc3c2O[C@@H](CN(C)C(=O)Nc2ccc4c(c2)OCO4)[C@@H](C)CN([C@@H](C)CO)C3=O)n(C)n1	x	x	x	x	x	7.0	x	x
Cc1cccc(NC(=O)c2nc[nH]c2C(=O)NC2CCN(C(=O)OC(C)(C)C)CC2)c1	x	54.7*	61.5*	-22.0	-5.4	10.1	26.1	x
CCCc1nc(C)cc(N2CCN(c3ccccc3)CC2)n1	2.9	-28.8	15.3	-7.8	4.3	0.0	x	x
COc1cccc(NC(=O)CSc2nc3ccccc3nc2N2CCCC2)c1	1.3	63.8*	-31.6	-7.5	11.3	-20.2	2.5	x
COc1ccc2c3c([nH]c2c1)[C@H](CO)N(Cc1ccccc1)CC31CCN(C(=O)Nc2cccc(F)c2)CC1	x	x	x	x	x	6.5	x	x
CCOC(=O)c1c(NC(=O)/C=C\C(=O)O)sc(C)c1-c1ccccc1	3.0	-0.4	11.2	8.4	-7.5	1.0	x	x
CCCCCCCCCCCCCCCC[n+]1ccc(/C=N/O)cc1	6.3	96.5*	104.4*	28.3	-15.7	17.1	100.0*	7.5
CCO[C@@H]1OC(C(=O)NCc2nc3ccccc3[nH]2)=C[C@H](C(C)(C)C)[C@H]1CCCO	x	54.4*	-20.2	32.4	-20.5	-7.7	49.6*	94.6*
CCc1ccc2c(c1)C(=O)C(=O)N2CCS(=O)(=O)c1ccccc1	-2.0	11.3	-1.4	29.2	-6.9	-11.1	x	x
CC(C)NC(=O)N(C)C[C@H]1OCCCC[C@@H](C)Oc2ccc(NC(=O)Nc3ccc(F)cc3)cc2C(=O)N([C@@H](C)CO)C[C@H]1C	x	x	x	x	x	8.0	x	x
CC=Cc1ccc2n(c1=O)C[C@@H]1[C@@H](CO)[C@H](C(=O)NCCC)[C@H]2N1C(=O)c1ccccc1F (mixture of isomers)	x	x	x	x	x	10.0	x	x
COc1ccc(Nc2ccc3c(c2)=NC2(CCCCC2)[N+]=3[O-])cc1	2.5	100.4*	95.2*	63.8*	-29.8	x	59.2*	39.2*
O=C(CSc1nc2ccccc2c(=O)n1CC1CCCO1)NCC1CCCO1 (stereo unspecified)	-0.9	9.3	12.9	4.7	-2.3	4.5	x	x
